Results on one compound are retold here after ChEMBL document CHEMBL1961873, “Compounds: GSK PKIS; Assays: Nanosyn kinase panel” (2012).

Assay [1] has as its target Protein kinase C gamma type (Homo sapiens) (UniProt P05129). The settings on record: at 1 µM.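 Also: each value is an averaged percent inhibition of the enzyme.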
In assay [2] the target is T1, Protein kinase C iota type (Homo sapiens) (UniProt P41743).
T1 sequence (whole entry): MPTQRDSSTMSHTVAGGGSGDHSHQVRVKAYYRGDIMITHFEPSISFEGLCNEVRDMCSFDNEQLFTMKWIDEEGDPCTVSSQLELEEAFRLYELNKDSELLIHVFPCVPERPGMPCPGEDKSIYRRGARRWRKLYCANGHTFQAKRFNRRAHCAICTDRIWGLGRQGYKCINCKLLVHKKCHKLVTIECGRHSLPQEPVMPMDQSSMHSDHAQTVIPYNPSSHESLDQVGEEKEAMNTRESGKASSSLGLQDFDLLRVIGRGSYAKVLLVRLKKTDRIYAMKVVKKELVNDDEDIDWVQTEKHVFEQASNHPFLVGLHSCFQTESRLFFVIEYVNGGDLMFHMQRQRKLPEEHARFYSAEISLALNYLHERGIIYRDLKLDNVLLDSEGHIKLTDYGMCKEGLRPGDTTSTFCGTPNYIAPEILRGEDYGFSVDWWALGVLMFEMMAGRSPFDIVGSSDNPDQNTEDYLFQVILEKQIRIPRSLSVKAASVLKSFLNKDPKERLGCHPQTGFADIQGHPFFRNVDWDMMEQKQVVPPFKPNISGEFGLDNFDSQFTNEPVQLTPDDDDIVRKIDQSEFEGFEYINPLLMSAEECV
As to conditions: at 0.1 µM.

For assay [3], the target named is T1, Protein kinase C iota type (Homo sapiens). The settings on record: at 1 µM.
Assay [4] has as its target Protein kinase C theta type (Homo sapiens) (UniProt Q04759). As to conditions: at 0.1 µM.
For assay [5] the target is unchanged. As to conditions: at 1 µM.
Assay [6] has as its target Protein kinase C beta type (Homo sapiens) (UniProt P05771). The settings on record: at 0.1 µM.
Assay [7] shares this target. As to conditions: at 1 µM.
Assay [8] addresses T2, Serine/threonine-protein kinase D1 (Homo sapiens) (UniProt Q15139).
T2 sequence (whole entry): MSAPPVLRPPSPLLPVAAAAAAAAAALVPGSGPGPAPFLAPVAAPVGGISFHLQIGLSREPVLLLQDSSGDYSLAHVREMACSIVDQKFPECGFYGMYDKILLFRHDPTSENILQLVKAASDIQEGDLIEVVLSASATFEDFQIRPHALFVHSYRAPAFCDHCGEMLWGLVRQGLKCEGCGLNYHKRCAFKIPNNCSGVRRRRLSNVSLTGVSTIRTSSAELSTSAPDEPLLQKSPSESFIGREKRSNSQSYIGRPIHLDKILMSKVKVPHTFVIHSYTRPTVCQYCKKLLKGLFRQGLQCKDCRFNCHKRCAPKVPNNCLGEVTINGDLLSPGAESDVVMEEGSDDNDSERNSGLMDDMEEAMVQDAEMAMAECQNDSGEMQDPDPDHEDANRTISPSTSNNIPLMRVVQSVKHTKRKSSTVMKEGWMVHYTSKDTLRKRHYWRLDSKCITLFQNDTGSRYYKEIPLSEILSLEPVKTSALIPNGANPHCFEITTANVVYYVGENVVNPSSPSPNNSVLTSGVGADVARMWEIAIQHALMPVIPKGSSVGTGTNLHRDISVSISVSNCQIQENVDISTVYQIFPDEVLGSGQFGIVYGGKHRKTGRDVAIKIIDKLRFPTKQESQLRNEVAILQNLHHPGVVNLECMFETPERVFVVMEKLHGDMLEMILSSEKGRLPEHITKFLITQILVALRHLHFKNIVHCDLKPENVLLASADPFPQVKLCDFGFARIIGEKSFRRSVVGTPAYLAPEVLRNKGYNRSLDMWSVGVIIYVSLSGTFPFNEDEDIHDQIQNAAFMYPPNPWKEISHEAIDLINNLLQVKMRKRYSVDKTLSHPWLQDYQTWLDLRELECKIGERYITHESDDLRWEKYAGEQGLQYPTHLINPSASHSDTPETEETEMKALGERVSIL
The settings on record: at 0.1 µM.

For assay [9], the target named is T2, Serine/threonine-protein kinase D1 (Homo sapiens). The settings on record: at 1 µM.
The target in assay [10] is T3, Serine/threonine-protein kinase D2 (Homo sapiens) (UniProt Q9BZL6).
T3 sequence (whole entry): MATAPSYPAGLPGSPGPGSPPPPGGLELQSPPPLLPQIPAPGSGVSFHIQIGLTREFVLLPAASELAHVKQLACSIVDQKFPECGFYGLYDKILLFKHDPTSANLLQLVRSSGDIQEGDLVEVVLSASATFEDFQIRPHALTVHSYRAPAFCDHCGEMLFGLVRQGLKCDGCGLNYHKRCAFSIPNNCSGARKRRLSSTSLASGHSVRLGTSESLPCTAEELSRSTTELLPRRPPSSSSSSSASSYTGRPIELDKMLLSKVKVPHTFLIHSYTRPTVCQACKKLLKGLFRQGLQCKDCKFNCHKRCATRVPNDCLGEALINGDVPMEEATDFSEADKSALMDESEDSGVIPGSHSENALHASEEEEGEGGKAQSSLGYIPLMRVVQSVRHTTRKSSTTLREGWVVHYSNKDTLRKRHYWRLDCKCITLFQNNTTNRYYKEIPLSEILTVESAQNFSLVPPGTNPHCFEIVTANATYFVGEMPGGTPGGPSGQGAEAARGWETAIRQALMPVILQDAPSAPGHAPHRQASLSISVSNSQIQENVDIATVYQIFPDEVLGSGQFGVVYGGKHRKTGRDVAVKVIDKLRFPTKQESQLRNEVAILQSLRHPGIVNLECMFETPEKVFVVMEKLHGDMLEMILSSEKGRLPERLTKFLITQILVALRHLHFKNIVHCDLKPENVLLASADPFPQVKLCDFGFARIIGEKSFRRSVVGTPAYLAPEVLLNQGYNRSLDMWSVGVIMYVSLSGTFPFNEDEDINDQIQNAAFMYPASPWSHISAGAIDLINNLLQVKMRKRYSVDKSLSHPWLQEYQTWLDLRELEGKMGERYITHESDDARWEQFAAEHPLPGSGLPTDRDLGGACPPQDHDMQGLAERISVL
The settings on record: at 0.1 µM.

Assay [11] addresses T3, Serine/threonine-protein kinase D2 (Homo sapiens). As to conditions: at 1 µM.
The target in assay [12] is T4, Serine/threonine-protein kinase D3 (Homo sapiens) (UniProt O94806).
T4 sequence (whole entry): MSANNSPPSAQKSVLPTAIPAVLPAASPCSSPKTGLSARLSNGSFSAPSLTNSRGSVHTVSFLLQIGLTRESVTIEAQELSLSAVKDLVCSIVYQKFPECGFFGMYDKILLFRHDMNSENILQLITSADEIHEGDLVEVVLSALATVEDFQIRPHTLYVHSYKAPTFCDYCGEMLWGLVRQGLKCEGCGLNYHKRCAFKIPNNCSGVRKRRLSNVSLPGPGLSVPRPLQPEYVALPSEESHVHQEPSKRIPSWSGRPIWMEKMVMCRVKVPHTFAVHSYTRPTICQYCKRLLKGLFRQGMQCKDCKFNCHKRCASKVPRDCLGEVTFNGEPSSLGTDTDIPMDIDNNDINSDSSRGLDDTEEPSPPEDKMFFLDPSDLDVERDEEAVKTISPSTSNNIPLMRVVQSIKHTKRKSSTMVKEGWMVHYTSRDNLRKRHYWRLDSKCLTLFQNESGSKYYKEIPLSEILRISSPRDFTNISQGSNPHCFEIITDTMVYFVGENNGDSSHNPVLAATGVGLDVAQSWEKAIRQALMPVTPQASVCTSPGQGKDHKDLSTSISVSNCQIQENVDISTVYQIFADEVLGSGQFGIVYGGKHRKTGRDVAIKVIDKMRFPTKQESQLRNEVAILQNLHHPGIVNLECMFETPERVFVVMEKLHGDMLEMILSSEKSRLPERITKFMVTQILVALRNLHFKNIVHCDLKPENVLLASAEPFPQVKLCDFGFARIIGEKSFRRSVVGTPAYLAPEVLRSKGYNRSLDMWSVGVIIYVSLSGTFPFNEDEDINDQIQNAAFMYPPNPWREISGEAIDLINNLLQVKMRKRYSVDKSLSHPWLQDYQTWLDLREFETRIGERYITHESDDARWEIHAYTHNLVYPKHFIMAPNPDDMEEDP
As to conditions: at 0.1 µM.

The target of assay [13] is T4, Serine/threonine-protein kinase D3 (Homo sapiens). As to conditions: at 1 µM.
Assay [14] concerns the target T5, cGMP-dependent protein kinase 1 (Homo sapiens) (UniProt Q13976).
T5 sequence (whole entry): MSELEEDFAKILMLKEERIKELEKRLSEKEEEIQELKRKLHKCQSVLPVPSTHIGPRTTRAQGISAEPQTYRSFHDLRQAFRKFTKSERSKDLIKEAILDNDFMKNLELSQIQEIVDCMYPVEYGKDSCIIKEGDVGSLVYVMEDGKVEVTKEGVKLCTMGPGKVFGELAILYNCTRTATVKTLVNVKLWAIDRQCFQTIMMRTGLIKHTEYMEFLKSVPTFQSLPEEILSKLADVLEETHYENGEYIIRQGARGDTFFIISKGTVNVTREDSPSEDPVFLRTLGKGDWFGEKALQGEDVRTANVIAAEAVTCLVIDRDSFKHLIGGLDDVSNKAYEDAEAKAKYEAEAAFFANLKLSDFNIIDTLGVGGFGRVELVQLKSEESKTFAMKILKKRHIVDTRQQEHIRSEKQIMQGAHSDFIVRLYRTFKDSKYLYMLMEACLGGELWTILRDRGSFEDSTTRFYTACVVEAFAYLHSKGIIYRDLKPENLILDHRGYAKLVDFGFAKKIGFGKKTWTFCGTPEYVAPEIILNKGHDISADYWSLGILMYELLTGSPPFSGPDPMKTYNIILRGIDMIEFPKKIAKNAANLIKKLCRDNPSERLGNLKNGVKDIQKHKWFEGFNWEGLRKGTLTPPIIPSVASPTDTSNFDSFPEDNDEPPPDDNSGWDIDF
The settings on record: at 0.1 µM.

The target of assay [15] is T5, cGMP-dependent protein kinase 1 (Homo sapiens). As to conditions: at 1 µM.
The target in assay [16] is T6, cGMP-dependent protein kinase 2 (Homo sapiens) (UniProt Q13237).
T6 sequence (whole entry): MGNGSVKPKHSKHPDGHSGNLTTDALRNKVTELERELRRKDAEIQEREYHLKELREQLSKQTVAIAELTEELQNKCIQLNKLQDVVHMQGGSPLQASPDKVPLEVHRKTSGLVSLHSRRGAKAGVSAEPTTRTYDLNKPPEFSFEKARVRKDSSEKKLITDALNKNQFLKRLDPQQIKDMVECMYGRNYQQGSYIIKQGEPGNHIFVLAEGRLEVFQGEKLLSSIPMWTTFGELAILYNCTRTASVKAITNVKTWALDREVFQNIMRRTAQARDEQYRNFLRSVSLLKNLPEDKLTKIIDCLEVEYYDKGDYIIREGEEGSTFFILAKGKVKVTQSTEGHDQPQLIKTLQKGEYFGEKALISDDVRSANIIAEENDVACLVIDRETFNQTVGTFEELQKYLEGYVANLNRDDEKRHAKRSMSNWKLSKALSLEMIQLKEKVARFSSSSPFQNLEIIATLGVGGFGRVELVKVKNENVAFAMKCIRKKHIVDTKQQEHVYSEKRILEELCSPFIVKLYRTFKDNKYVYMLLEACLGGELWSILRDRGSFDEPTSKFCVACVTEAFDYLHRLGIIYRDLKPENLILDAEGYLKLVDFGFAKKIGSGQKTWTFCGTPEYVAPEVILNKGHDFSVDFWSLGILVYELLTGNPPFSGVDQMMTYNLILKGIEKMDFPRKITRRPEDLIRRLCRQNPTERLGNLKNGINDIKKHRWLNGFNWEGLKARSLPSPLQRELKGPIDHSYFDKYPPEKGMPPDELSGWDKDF
As to conditions: at 0.1 µM.

Assay [17] deals with T6, cGMP-dependent protein kinase 2 (Homo sapiens). The settings on record: at 1 µM.
Assay [18] addresses T7, cAMP-dependent protein kinase catalytic subunit PRKX (Homo sapiens) (UniProt P51817).
T7 sequence (whole entry): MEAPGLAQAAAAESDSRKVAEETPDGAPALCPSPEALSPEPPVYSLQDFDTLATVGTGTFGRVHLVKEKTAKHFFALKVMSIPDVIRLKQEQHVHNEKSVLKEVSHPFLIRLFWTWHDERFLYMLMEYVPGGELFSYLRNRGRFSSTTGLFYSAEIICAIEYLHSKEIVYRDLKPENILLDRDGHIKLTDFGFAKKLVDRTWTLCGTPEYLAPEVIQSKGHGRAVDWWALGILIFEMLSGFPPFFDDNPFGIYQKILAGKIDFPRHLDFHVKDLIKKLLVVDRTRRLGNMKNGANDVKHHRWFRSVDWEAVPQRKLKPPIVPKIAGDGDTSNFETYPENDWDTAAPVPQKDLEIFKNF
As to conditions: at 0.1 µM.

Assay [19] has as its target T7, cAMP-dependent protein kinase catalytic subunit PRKX (Homo sapiens). The settings on record: at 1 µM.
Assay [20] has as its target Rho-associated protein kinase 1 (Homo sapiens) (UniProt Q13464). The settings on record: at 0.1 µM.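 Also: values are mean percent inhibition of ROCK1.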

Sequence of Protein kinase C beta type (Homo sapiens) (P05771 2-671 limits assumed): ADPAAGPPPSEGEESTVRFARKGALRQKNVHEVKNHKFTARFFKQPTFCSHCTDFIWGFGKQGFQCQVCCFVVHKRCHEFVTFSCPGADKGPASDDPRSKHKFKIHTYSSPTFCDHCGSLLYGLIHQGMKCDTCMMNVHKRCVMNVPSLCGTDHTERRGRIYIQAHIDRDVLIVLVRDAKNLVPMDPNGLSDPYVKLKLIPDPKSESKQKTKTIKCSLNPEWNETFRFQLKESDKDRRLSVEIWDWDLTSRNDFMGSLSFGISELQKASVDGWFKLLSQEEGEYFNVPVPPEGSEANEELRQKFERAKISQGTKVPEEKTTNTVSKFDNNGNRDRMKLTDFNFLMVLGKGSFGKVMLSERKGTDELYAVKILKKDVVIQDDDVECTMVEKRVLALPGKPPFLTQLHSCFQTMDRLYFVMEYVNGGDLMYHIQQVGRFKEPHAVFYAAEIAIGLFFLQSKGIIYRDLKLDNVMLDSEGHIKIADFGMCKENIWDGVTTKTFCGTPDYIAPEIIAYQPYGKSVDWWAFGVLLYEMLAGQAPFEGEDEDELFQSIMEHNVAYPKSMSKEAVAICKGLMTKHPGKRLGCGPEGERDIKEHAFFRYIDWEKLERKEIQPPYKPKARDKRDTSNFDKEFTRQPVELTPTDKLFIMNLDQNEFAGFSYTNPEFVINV
Sequence of Protein kinase C theta type (Homo sapiens) (Q04759 whole entry, looked up): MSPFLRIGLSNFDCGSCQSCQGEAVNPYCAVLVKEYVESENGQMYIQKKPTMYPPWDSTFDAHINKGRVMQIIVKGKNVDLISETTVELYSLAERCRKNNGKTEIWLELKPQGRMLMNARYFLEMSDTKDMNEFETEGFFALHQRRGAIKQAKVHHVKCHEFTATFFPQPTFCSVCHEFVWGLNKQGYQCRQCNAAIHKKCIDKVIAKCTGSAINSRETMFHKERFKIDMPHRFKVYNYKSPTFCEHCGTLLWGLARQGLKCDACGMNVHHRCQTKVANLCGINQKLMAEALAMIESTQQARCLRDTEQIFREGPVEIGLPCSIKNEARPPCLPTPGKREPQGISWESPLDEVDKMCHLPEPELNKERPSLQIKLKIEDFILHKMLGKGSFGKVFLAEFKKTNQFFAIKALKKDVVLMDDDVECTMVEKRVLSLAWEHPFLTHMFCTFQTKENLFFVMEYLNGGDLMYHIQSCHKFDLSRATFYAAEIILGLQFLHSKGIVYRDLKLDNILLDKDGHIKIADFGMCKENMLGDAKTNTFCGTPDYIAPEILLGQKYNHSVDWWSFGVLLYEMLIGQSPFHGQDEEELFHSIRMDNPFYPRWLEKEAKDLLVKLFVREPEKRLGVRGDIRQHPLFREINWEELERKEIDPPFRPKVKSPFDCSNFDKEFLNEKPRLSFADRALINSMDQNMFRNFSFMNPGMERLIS
Sequence of Rho-associated protein kinase 1 (Homo sapiens) (Q13464 2-1354 limits assumed): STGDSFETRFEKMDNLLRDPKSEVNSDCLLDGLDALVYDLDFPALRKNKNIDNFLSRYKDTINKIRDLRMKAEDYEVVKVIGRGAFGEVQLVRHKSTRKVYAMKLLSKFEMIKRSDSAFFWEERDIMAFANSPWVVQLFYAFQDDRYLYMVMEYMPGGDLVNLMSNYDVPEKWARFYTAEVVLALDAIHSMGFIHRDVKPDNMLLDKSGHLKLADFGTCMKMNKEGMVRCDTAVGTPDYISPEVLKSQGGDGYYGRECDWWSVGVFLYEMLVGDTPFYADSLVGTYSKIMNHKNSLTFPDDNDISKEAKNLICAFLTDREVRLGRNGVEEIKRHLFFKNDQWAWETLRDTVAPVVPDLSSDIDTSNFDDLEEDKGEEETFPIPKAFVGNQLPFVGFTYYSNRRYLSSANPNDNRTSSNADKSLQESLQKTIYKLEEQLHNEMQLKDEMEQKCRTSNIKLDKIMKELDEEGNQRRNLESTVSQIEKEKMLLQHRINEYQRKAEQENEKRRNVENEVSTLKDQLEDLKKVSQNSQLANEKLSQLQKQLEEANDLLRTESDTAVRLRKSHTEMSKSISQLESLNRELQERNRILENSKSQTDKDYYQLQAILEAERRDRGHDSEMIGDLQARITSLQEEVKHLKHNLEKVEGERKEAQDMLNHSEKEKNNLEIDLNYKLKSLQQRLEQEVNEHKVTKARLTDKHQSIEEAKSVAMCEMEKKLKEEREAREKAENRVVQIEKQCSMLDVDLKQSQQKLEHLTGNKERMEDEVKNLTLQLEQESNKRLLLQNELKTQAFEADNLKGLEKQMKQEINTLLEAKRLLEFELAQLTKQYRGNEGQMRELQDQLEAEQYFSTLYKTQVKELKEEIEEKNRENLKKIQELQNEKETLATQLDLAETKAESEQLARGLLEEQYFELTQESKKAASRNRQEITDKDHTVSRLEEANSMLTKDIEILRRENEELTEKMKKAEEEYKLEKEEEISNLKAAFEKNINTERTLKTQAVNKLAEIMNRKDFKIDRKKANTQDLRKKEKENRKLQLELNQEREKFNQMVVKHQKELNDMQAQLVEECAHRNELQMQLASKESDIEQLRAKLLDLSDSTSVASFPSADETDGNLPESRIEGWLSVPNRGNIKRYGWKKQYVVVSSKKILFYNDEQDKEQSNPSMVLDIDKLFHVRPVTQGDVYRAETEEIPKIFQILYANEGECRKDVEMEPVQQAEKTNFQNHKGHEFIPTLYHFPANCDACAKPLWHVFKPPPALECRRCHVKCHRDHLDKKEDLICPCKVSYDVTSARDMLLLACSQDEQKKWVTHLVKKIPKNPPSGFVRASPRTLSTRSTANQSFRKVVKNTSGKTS

With `NS(=O)(=O)c1ccc(N/N=C2\C(=O)Nc3ccc4ncccc4c32)cc1`, the inhibition (as a rule, the relative decrease from the control value, in per cent) in assay [1] was 11.8%; in assay [2] it was -0.86%; in [3] it was 1.52%; in assay [4] it was 2.1%; in assay [5], 11.8%; in assay [6] it was 1.28%. For the same compound, the inhibition in assay [7] was found to be 3.78%; in assay [8], 12.6%; in assay [9] it was 62.2%; in [10], 9.02%; in [11], 55.7%; in [12] it was 8.6%. Besides, the inhibition is 51.4% in [13]; 4.46% in assay [14]; 22.6% in assay [15]; 9.97% in assay [16]; 46.1% in assay [17]; -0.15% in [18]. The inhibition in assay [19] was found to be 2.43%; in assay [20] it was 7.13%.
